# Source: paper PMC7819943, “Rice protein-binding microarrays: a tool to detect cis-acting elements near promoter regions in rice”
# Over roughly 35,000 sequences, “fluorescence intensity (a.u.)” has its median near 10,000; the highest 2% begin near 52,000. What follows is part of a selection rich in the highest values, with near analogues and random picks from the rest.
# Molecular target: T1, OsWOX13 (Oryza sativa, UniProt Q5QMM3 1-267)
# T1 sequence: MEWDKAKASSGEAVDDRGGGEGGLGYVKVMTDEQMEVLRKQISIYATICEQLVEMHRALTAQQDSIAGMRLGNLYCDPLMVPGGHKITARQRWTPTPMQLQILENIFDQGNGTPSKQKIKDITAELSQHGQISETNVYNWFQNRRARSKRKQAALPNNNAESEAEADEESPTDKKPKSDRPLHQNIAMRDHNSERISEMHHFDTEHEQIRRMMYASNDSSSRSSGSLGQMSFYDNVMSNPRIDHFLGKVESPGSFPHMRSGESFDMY
# Assay: protein-binding microarray (RPBM); PBS, 2% BSA, 51.3 ng/ul salmon testes DNA, 50 uM zinc acetate, 200 nM TF, 25 C, 1 h; high values mean tight binding
# Conditions: protein: recombinant; tags: N-terminal polyhistidine and DsRed monomer fusion (pET32a); label: CyDye5-dUTP incorporated in the synthesized complementary strand; 3' TTTTT single-stranded linker to array surface; dsDNA, one strand shown
# Method in brief: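 In PBS with 2% BSA, salmon testes DNA and 50 µM zinc acetate, 200 nM protein was incubated on a custom Agilent array at 25 °C for 1 h and then washed off. The array had been made double-stranded by primer extension with Cy5-dUTP and blocked with 2% BSA. The proteins were transcription factors fused N-terminally to polyhistidine and DsRed, expressed in E. coli BL21-CodonPlus and purified on Ni–NTA. The binding signal is per-feature fluorescence intensity (arbitrary units) from an Axon 4000B scanner.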
row,Sequence,binding signal
1,TTGATTGATGTCATTTAAATTATCATTGGTCTTGGTGTATCGGAGTCACCTAGTGCAG,41100 fluorescence intensity (a.u.)
2,ACAAATTAGCTATTATATTGGCTATAGATGATTTGGAGTACGGAGTCACCTAGTGCAG,42300 fluorescence intensity (a.u.)
3,TAGTTTTGTAAATGATTGAAATTTTCTAGTGTTAAATAGGCGGAGTCACCTAGTGCAG,34800 fluorescence intensity (a.u.)
4,TGTGAGTGATCAAATAATTGATCATAATTTTCTATCGATTCGGAGTCACCTAGTGCAG,37500 fluorescence intensity (a.u.)
5,TGTTAGATTTAATGTAATTGATTTGATATTTTAGATATTGCGGAGTCACCTAGTGCAG,49700 fluorescence intensity (a.u.)
6,CTTGATTGTTCTTTCTTGCTCAAATGCCGGCCTGTGTTGGCGGAGTCACCTAGTGCAG,53200 fluorescence intensity (a.u.)
7,GCCTAATTAATCCGTCATTAGCAAATGTTTATTGTAGCACCGGAGTCACCTAGTGCAG,38200 fluorescence intensity (a.u.)
8,TCTCCGTCCCCATCACCCTCGCAATTACTCCACCCGCCGGCGGAGTCACCTAGTGCAG,5550 fluorescence intensity (a.u.)
9,ACTAATTATAAATCAGAACGATTTATTAACTACTCAATAACGGAGTCACCTAGTGCAG,24400 fluorescence intensity (a.u.)
10,GCTCCTAACCAATCAGCGCACCCATCGTCCCAAAATCCCCCGGAGTCACCTAGTGCAG,8480 fluorescence intensity (a.u.)
11,ATGATTGATGTCTTTTATTTTCTTTGTACTAAGGAGCTTGCGGAGTCACCTAGTGCAG,62700 fluorescence intensity (a.u.)
12,CTTGATTAGTAGTTGGTTGCTCTTCTTCTTGTTCTTGGTTCGGAGTCACCTAGTGCAG,64200 fluorescence intensity (a.u.)
13,TTTTAAATTTCATTATATAATGATTAATTTGGGAATGAGGCGGAGTCACCTAGTGCAG,30800 fluorescence intensity (a.u.)
14,GTGATTGGGCTATTTGTAATGTTCAGATGGTGAACTGTGCCGGAGTCACCTAGTGCAG,27600 fluorescence intensity (a.u.)
15,GTCTAATTAGTCCATGATTAATTAGCCATAAGTTCTACAGCGGAGTCACCTAGTGCAG,53100 fluorescence intensity (a.u.)
16,GTTTGATTGCACATTATGTCCTTGGAGTTCTTCAACATAGCGGAGTCACCTAGTGCAG,55700 fluorescence intensity (a.u.)
17,GTAAACTGCAATCAATCAGCCATTAAAATCTCATGCTCTGCGGAGTCACCTAGTGCAG,60000 fluorescence intensity (a.u.)
18,CGGATTGATCGACGGCGAAGAATGAAGCTCACCAGAATTTCGGAGTCACCTAGTGCAG,5290 fluorescence intensity (a.u.)
19,CTCCACTAATCTAAAATTTGTTTAATGGATCATTGCATCACGGAGTCACCTAGTGCAG,16000 fluorescence intensity (a.u.)
20,CATAACTAATTAGTAACACAAAGAATATTGATTAGATGATCGGAGTCACCTAGTGCAG,43100 fluorescence intensity (a.u.)
21,ATGTGTATGATGTGTTTGTTTATGTGTGGACTTTATAATACGGAGTCACCTAGTGCAG,3210 fluorescence intensity (a.u.)

row,Sequence,binding signal
1,ATAATTAGTACCTTATAATAAGTAGCACAATCTTCGTGTTCGGAGTCACCTAGTGCAG,7900 fluorescence intensity (a.u.)
2,ATGAATTAGATTAGATGTATATTTGAGGGAGTTAAAGTGGCGGAGTCACCTAGTGCAG,20800 fluorescence intensity (a.u.)
3,TATTGATTAAACATAATGGTCTCACAATATTTTAGTTACCCGGAGTCACCTAGTGCAG,27300 fluorescence intensity (a.u.)
4,CAATTATCAATCAGTCTGAAATCTTGCATTTGCATTTGCACGGAGTCACCTAGTGCAG,22400 fluorescence intensity (a.u.)
5,ATTTAAATGAGATGATTGATGGGGCAATTAGTACTCTAGACGGAGTCACCTAGTGCAG,38600 fluorescence intensity (a.u.)
6,CGTAATTAGTAGGTTGATTACTATTTGCTAATCATAAGTGCGGAGTCACCTAGTGCAG,65200 fluorescence intensity (a.u.)
7,ATTTGATTGAATGTAGAGATTCTTGTAATAGGATTCTTTGCGGAGTCACCTAGTGCAG,64700 fluorescence intensity (a.u.)
8,ATTTTACAGGGTGATTTGAACATACAGTAATTATGGCCAACGGAGTCACCTAGTGCAG,6520 fluorescence intensity (a.u.)
9,ACGTGATACATCTTGTTCTAGATTTGTTTAATTTAAGCCACGGAGTCACCTAGTGCAG,3240 fluorescence intensity (a.u.)
10,ACAAACACGTAATAACATTAATTTCAATCTACACATCATACGGAGTCACCTAGTGCAG,9270 fluorescence intensity (a.u.)
11,ATGGTTGATTGCTTGATCAAGGCATGCATCACTTGCTATGCGGAGTCACCTAGTGCAG,55800 fluorescence intensity (a.u.)
12,TGTAACAAACAGGCTGTAACGGCACCGTAATAAACCCAACCGGAGTCACCTAGTGCAG,6570 fluorescence intensity (a.u.)
13,TGATGAGATTGATCCGATGATCTCCTCTTTAAATTTCTCGCGGAGTCACCTAGTGCAG,19100 fluorescence intensity (a.u.)
14,TTTTAAACTAATACTTAATTAATCATATATTAATTAGGTACGGAGTCACCTAGTGCAG,19200 fluorescence intensity (a.u.)
15,TCGAGATGGATAATTAGATTGATTGATTGGCCGATAGCCCCGGAGTCACCTAGTGCAG,65100 fluorescence intensity (a.u.)
16,CCATCTGATTAGAGATTTGATCCTATACCTTCCTAAACATCGGAGTCACCTAGTGCAG,40700 fluorescence intensity (a.u.)
17,TCAAATACTGCTGATTATACATACCCACATGTGTTGAATGCGGAGTCACCTAGTGCAG,3580 fluorescence intensity (a.u.)
18,ACTTGCATGCTTAATTGATTTAGTTGGTGACCTTATATCTCGGAGTCACCTAGTGCAG,37800 fluorescence intensity (a.u.)
19,ATATATATAATTAGGATTGTTATATGCATAGGTTTGCATTCGGAGTCACCTAGTGCAG,18400 fluorescence intensity (a.u.)
20,TATTAATTGATGCGATTTAAATTATCTTTGGTCTTGATGTCGGAGTCACCTAGTGCAG,50000 fluorescence intensity (a.u.)
21,TACATCACTAATCACGTTGCTTCGATGACACCTCCTTCTTCGGAGTCACCTAGTGCAG,7440 fluorescence intensity (a.u.)
